Values without a mark were called inactive. No rule for the calls is given here.
biological target: L-lactate dehydrogenase (Plasmodium falciparum (isolate CDC / Honduras)) (UniProt Q27743); test: PfLDH activity inhibition – cell lysate, 3D7 strain, counter-screen for P. falciparum growth inhibition project (AID 2304);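 also: 0% = vehicle and 100% = reference inhibitor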; conditions: P. falciparum 3D7 crude extract, LDH APAD/NBT absorbance; at 2 µM; stronger effect = higher value
Sequence (Q27743 whole entry, looked up): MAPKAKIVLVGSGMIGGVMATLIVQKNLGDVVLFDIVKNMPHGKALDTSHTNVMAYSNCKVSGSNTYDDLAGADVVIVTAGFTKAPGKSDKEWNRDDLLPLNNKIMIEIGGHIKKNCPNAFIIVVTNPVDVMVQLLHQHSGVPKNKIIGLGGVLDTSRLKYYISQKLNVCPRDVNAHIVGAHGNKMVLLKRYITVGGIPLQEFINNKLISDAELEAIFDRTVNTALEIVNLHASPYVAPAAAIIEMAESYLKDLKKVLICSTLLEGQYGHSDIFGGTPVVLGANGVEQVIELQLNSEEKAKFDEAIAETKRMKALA

Compound	inhibition [%]
Cc1cc(=O)[nH]c(/N=C(/N)NOCCCc2ccccc2)n1	3
NCCC(=O)Nc1ccc(-c2cnc3[nH]cc(-c4ccc(C(=O)O)cc4)c3c2)cn1	3
Cc1nc(N)nc(N)c1-c1ccc(Br)c([N+](=O)[O-])c1	2
O=[N+]([O-])c1ccccc1C=NNc1ccnc2cc(Cl)ccc12	3
Cc1cc(F)ccc1[C@H]1CNCCN1C(=O)N(C)C(C)(C)c1cc(C(F)(F)F)cc(C(F)(F)F)c1	-4
CN1CCC(NCc2ccc(S(=O)(=O)Nc3ccc(Oc4cccc(Cl)c4)cc3)cc2)CC1	0
Cc1cc(N[C@@H](Cc2ccccc2)C(=O)NCc2cccs2)nc(NCCc2ccc(F)cc2)n1	3
COc1ccc([N+](=O)[O-])cc1N(Cc1ccccc1-c1ccccc1)S(=O)(=O)c1ccc(C(F)(F)F)cc1	-2
O=C(Nc1ccc(CCN2CCC(c3nc(COCC(F)(F)F)c(-c4ccccc4)o3)CC2)cc1)c1ccc(F)cc1	3
CCCNCc1ccc(-c2ccc(CN(C(=O)c3nn(-c4ccccc4)nc3C)C3CCOCC3)cc2)nc1	4
CN(C)CCOc1cc(NC(=O)Nc2ccc(-c3ccccc3)cc2)ccc1I	-3
CN1CCN(Cc2cccc(-c3ccc4c(Nc5ccc(Oc6ccccc6)cc5)ccnc4c3)c2)CC1	6
CN1CCN(c2ccc3nccc(CCN4CCC(NCc5ccc6c(n5)NC(=O)CO6)CC4)c3n2)CC1	-1
CCCCCCN1CCCN(Cc2ccc(C(=O)Nc3ccc(C(C)C)cc3)cc2)CC1	-4
CCOC(=O)c1c(C)n(-c2ccccc2)c2ccc(OC(=O)c3ccc(S(=O)(=O)N(CC)CC)cc3)cc12	-3
CCCCNC(=O)[C@@H](NC(=O)c1ccc(O)c(-c2ccc(Cl)c(Cl)c2)c1)C(C)C	2
O=C(Cn1c(CCc2cccc(F)c2F)cc(=O)c2cccnc21)N(CCCn1ccnc1)Cc1ccc(-c2ccc(C(F)(F)F)cc2)cc1	-3
CS(=O)(=O)n1c(CN2CCN(c3ncc(C(F)(F)F)cc3Cl)CC2)nc2ccccc21	-4

Compound	inhibition [%]
CCOc1cc(C(=O)NC2CCN(Cc3ccccc3)C2)ccc1-c1nc2ccc(Cl)cc2[nH]1 (stereo unspecified)	6
OC(CNCc1ccccc1OCc1ccccc1)c1cc(Br)cs1 (stereo unspecified)	5
Cc1nc2nc(N)nc(N)c2c(C)c1Cc1ccccc1	3
Cc1cnc(CS(=O)c2nc3ccc(C(F)(F)F)cc3[nH]2)cc1OCc1ccccc1 (stereo unspecified)	-2
N#Cc1ccc(-c2ccc(C(=O)Nc3ccc4c(c3)CCN(C3CCC3)CC4)nc2)cn1	-1
C[C@@H](CC1CCCCC1)OC(=O)N(C)[C@H]1CCN(C#N)C1	-6
O=C(Cc1cccc(Cl)c1)N1CCc2cc3nccc(N4CCN5CCC[C@H]5C4)c3cc21	4
O=C(Nc1ccc(C(=O)N2CCN(CCN3CCN(c4cccc(C(F)(F)F)c4)CC3)CC2)cc1)c1cc(Cl)cc(Cl)c1	3
COc1ccc(NC(=O)Nc2cccc(-c3ccncc3)c2)cc1N1CCN(C)CC1	5
O=C(/C=C/c1ccc(Cl)c(Cl)c1)NCCCCN1CCCN(C(=O)Nc2ccc(F)c(Cl)c2)CC1	1
CS(=O)(=O)Nc1ccc2[nH]cc(C3CCN(CC(O)C4CCN(C(=O)/C=C/c5ccc(Cl)c(Cl)c5)CC4)CC3)c2c1 (stereo unspecified)	-3
CCCCCC1c2[nH]c3ccccc3c2CCN1C(=O)OCc1ccccc1 (stereo unspecified)	-3
O=C(NCCCCN1CCC(c2c[nH]c3ccc(-c4ccccc4)cc23)CC1)c1ccc(-c2ccccc2)cc1	3
O=C(NCc1ccc2c(c1)OCO2)c1nn(CCN2CCC(N3CCCC3)CC2)cc1-c1ccc(Cl)c(Cl)c1	-2
CN1CCN(CCCCCCNc2c3ccccc3nc3ccccc23)CC1	-3
CCN(CC)CCOC(=O)c1ccc(NC(=O)c2cn(-c3ccccc3)nc2-c2cccs2)cc1	3
CCN(CC)CCN(Cc1ccc(-c2ccc(C(F)(F)F)cc2)cc1)C(=O)CN1C(CCc2cccc(F)c2F)=NS(=O)(=O)c2ccccc21	-1
CCN(CC)CCOc1ccc(N(Cc2ccc(C(C)(C)C)cc2)C(=O)c2ccc(Cc3ccccc3)cc2)cc1OC	0
